The results in this text go back to PubChem BioAssay.

Experiment [1] concerns XIP peptide (Xip251-270) binding. Description: XIP fragment 251-270 binding compounds – biochemical, small-molecule microarray, fluorescence 635/667 nm, 0.1 µg/mL protein, primary screen (AID 1182). The settings on record: fluorescent protein binding, 635 nm, higher = more signal, called active from +8 up or from −8 down.
Another experiment has as its system XIP peptide (Xip251-270). Description: compounds binding XIP fragment 251-270 – biochemical, small-molecule microarray, fluorescence 635/667 nm, 0.5 µg/mL protein, primary screen (AID 1183). The conditions noted are these: fluorescence 635 nm, higher = more signal.
The nature of experiment [2]: blood-stage malaria parasite viability loss – strain 3D7, DAPI fluorescence, 100 nL, primary screen (AID 1184).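 Note: parasites grown inside human red blood cells in medium with human serum.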 The conditions noted are these: P. falciparum 3D7 growth, 3 d, higher = more signal.
In experiment [3] the target is Homeobox protein Hox-A13 (Mus musculus) (UniProt Q62424). The experiment is described as follows: disruptors of Hoxa13 oligonucleotide interaction – biochemical, fluorescence polarization, labeled oligonucleotide, primary screen (AID 1185). The conditions noted are these: Hoxa13:DNA binding, 15 min, higher = more signal, called active from +8 up or from −8 down. (In general: In fluorescence polarisation assays a small probe gives low polarisation when free and higher when bound to something large.)
Sequence of Homeobox protein Hox-A13 (Mus musculus) (Q62424 whole entry, looked up): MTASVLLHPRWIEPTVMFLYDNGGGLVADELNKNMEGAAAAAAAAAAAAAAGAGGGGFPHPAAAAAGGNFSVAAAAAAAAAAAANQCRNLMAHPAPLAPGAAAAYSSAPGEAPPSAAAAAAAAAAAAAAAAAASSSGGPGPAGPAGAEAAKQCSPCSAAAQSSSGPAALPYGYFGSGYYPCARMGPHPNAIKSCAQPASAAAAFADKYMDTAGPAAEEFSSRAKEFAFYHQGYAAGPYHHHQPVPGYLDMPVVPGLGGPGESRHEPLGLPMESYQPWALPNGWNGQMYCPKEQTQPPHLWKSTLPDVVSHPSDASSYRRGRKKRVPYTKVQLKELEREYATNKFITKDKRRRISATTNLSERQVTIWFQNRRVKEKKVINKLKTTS

Experiment [4] can be described thus: blockers of DNA damage checkpoint Chk1 activation – imaging, HeLa, hydroxyurea, phospho-Chk1 antibody, percent positive cells, primary screen (AID 1186). The conditions noted are these: hydroxyurea-induced phospho-Chk1 immunofluorescence imaging, higher = more signal.
Experiment [5] is described as follows: blockers of DNA damage checkpoint Chk1 activation – imaging, HeLa, hydroxyurea, phospho-Chk1 nuclear intensity, primary screen (AID 1187). The settings on record: hydroxyurea-induced phospho-Chk1 immunofluorescence imaging, higher = more signal.

Each structure is given as a SMILES string. Calls of active or inactive are those of the source. Unless noted, the rule behind the calls is not given here.

As to `COC(=O)C(CC#Cc1ccc2c(c1)[C@]1(C(=O)N2)[C@H](c2ccccc2OCCO)N2[C@H](c3ccccc3)[C@H](c3ccccc3)OC(=O)[C@H]2[C@@H]1C(=O)N1CCN(c2ncccn2)CC1)C(=O)OC`, the composite z-score in experiment [1] is -0.0996 (inactive); in the experiment on XIP peptide (Xip251-270), 0.539. Besides, the z-score in experiment [2] is -2.27; in experiment [3], -1.41 (inactive); in experiment [4] it was 0.0162 (inactive); in experiment [5], -0.581 (inactive).

In the case of `COC(=O)C1(CC(C)C)C=C2C(=C(C)C(=O)C2C)CN1` (stereo not given), the composite z-score was -0.583 (inactive) in experiment [1] and 0.992 in the experiment with XIP peptide (Xip251-270). The z-score in experiment [2] is 0.51; in experiment [3], -4.02 (inactive); in experiment [4] it was 0.886 (inactive); in experiment [5], 0.911 (inactive).

As for `C[C@H]1C2[C@H](Cc3ccccc3)NC(=O)[C@]23C(=O)N[C@@H](Cc2ccccc2)C(=O)N2CCC[C@H]2C(=O)NC/C=C/CC/C=C/C3[C@@H]2O[C@]12C` (stereo not given in full), the composite z-score in experiment [1] is 0.182 (inactive); with XIP peptide (Xip251-270), 0.457. Besides, the z-score was -2.99 in experiment [2], -7.13 (inactive) in experiment [3], -0.234 (inactive) in experiment [4] and -0.437 (inactive) in experiment [5].

Regarding `C=C(CCCC)C(=O)CC[C@@H](OC(C)=O)c1ccc(OCCO)cc1`, the composite z-score is 0.386 (inactive) in experiment [1] and 0.607 with XIP peptide (Xip251-270). Moreover, the z-score in experiment [2] is -2.07; in experiment [3], -5.09 (inactive); in experiment [4] it was -0.266 (inactive); in experiment [5], -0.266 (inactive).

On to `COC(=O)[C@@]1(Cc2ccc(OC)cc2)[C@H]2c3cc(C(=O)N(C)C)n(Cc4c(CO)[nH]cc(C)c4=O)c3C[C@H]2CN1C(=O)c1ccccc1`, for which the results for the composite z-score (in experiment [1]; with XIP peptide (Xip251-270)) were -0.582 (inactive) and 0.349, respectively. Moreover, the z-score in experiment [2] is -0.116; in experiment [3], -3.64 (inactive); in experiment [4], 0.54 (inactive); in experiment [5], 0.376 (inactive).

For `C=CCN1C(=O)[C@@]2(O[C@@H](CCO)[C@H]([Si](C)(C)c3ccc(OC)cc3)[C@H]2C)c2cc(N3CCCCC3=O)ccc21`, the composite z-score in experiment [1] is 0.561 (inactive); with XIP peptide (Xip251-270) it was 0.625. In addition, the z-score in experiment [2] was -2.42; in experiment [3], -6.02 (inactive); in experiment [4], -1.22 (inactive); in experiment [5], -0.485 (inactive).

`[N-]=[N+]=Nc1ccccc1C[C@@]1(C(=O)NCC(O)CO)N=C(c2ccc(OCCCO)cc2)O[C@@H]1c1ccccc1N=[N+]=[N-]` (stereo not given in full): the values for the composite z-score (in experiment [1]; in the experiment with XIP peptide (Xip251-270)) were 0.0609 (inactive) and 0.0519, respectively. For the same compound, the z-score in experiment [2] is -2.15; in experiment [3] it was -2.28 (inactive); in experiment [4], -0.0996 (inactive); in experiment [5], 0.263 (inactive).

Turning to `CC[C@H]1C2=C3C(CC[C@H]4C(OCc5ccc(F)cc5C(F)(F)F)OC[C@](C)([C@@H]34)N(C(=O)OC(C)(C)C)C2)C(COC(C)=O)C1COC(C)=O` (stereo not given in full), the composite z-score was 0.28 (inactive) in experiment [1] and 0.633 with XIP peptide (Xip251-270). For the same compound, the z-score in experiment [2] is -1.24; in experiment [3] it was -3.07 (inactive); in experiment [4] it was 0.127 (inactive); in experiment [5] it was 0.294 (inactive).

On to `C=C(CCCC)/C(=C/C[C@@H](OC(C)=O)c1cccc(OCCO)c1)c1cc(C(=O)OC)ccc1OC`, for which the composite z-score in experiment [1] is -0.234 (inactive); in the experiment with XIP peptide (Xip251-270) it was 0.826. In addition, the z-score in experiment [2] is -3.06; in experiment [3], -5.01 (inactive); in experiment [4], 0.496 (inactive); in experiment [5], 0.331 (inactive).

On to `COC(=O)C(CC#Cc1ccc2c(c1)[C@]1(C(=O)N2)[C@H](C(=O)N2CCCCCCC2)[C@H]2C(=O)O[C@H](c3ccccc3)[C@H](c3ccccc3)N2[C@@H]1c1ccc(OCCO)cc1)C(=O)OC`, for which the composite z-score in experiment [1] was 6.2 (inactive); with XIP peptide (Xip251-270), 0.956. The z-score in experiment [2] is -2.14; in experiment [3], -6.85 (inactive); in experiment [4] it was 0.185 (inactive); in experiment [5], 0.331 (inactive).

Turning to `CN1C2C=C(c3ccc(CO)cc3)C(C3C(=O)N(C(N)=O)C(=O)C32)C1C1CC1` (stereo not given), the composite z-score in experiment [1] was -0.313 (inactive); in the experiment on XIP peptide (Xip251-270), 0.0909. For the same compound, the z-score in experiment [2] was -0.854; in experiment [3], -6.63 (inactive); in experiment [4], 0.258 (inactive); in experiment [5], 0.169 (inactive).

As to `COCCOC(=O)N1C(=O)[C@@]2(c3cc(C#CCC(C(=O)OC)C(=O)OC)ccc31)[C@H](C(N)=O)[C@H]1C(=O)O[C@H](c3ccccc3)[C@H](c3ccccc3)N1[C@@H]2c1ccccc1OCCO`, the composite z-score in experiment [1] was 0.286 (inactive); in the experiment on XIP peptide (Xip251-270), 0.575. In addition, the z-score was -1.93 in experiment [2], -2.49 (inactive) in experiment [3], -0.663 (inactive) in experiment [4] and -1.57 (inactive) in experiment [5].

With `CC[C@@H](O[Si](C#C[Si](C(C)C)(C(C)C)C(C)C)(C(C)C)C(C)C)c1cn(Cc2cccc(Cl)c2)nn1`, the composite z-score in experiment [1] was 0.242 (inactive); in the experiment with XIP peptide (Xip251-270) it was -0.0319. Moreover, the z-score was 0.163 in experiment [2], 0.335 (inactive) in experiment [3], 0.212 (inactive) in experiment [4] and -0.0184 (inactive) in experiment [5].

For `COc1ccc(CCNC(=O)[C@@H]2c3ccccc3C(=O)N(C(C)C)[C@H]2c2ccc(CO)cc2)cc1`, the composite z-score in experiment [1] was -0.343 (inactive); in the experiment with XIP peptide (Xip251-270) it was -0.898. In addition, the z-score in experiment [2] is 1.13; in experiment [3] it was -2.13 (inactive); in experiment [4], -0.182 (inactive); in experiment [5], -0.238 (inactive).

Consider `O=C1OC[C@@H](c2ccccc2)n2cc(/C=C/c3ccccc3)cc21`, for which the composite z-score in experiment [1] is 0.623 (inactive); in the experiment on XIP peptide (Xip251-270), 0.505. Further, the z-score in experiment [2] is -0.0812; in experiment [3], 0.816 (inactive); in experiment [4], -0.481 (inactive); in experiment [5], -0.268 (inactive).
